Among all 5,500 compounds or so, about 2,000 (36%) were called active. Roughly 18% stayed inconclusive and do not appear here. Cut-off read from the data, not from the text of the source: active = normalized growth mostly below about 0.91 (no sharp cut-off); inconclusive = no clear call, values can overlap the other calls; inactive = mostly above about 0.92. Some of the results follow.
Assay: chemical genetic growth profiling, strain panel (AID 1159580);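 note: tested at 20 µM; growth read once vehicle control cultures reached saturation at 30 °C; 1 = growth at the plate median or of vehicle wells; lower values mean less growth of the strain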
Details: growth OD

Measured: normalized growth

CC(=O)NCc1c(I)c(NC(C)=O)c(I)c(C(=O)O)c1I
inactive: S. cerevisiae deletion strains, locus YJR075W, strain HOC1, hits give low values 1.01 | S. cerevisiae deletion strains, locus YKL009W, strain mrt4, hits give low values 1.1 | S. cerevisiae deletion strains, locus YKL068W, hits give low values 0.977 | S. cerevisiae deletion strains, locus YKL085W, strain MDH1 (second series), hits give low values 1.01 | S. cerevisiae deletion strains, locus YKL085W, strain MDH1, hits give low values 1.01 | S. cerevisiae deletion strains, locus YKL160W, strain elf1, hits give low values 0.981 | S. cerevisiae deletion strains, locus YKL190W, strain CNB1, hits give low values 0.997 | S. cerevisiae deletion strains, locus YKR001C, strain vps1, hits give low values 1 | S. cerevisiae deletion strains, locus YKR026C, strain gcn3, hits give low values 0.994 | S. cerevisiae deletion strains, locus YKR091W, strain srl3, hits give low values 0.998 | S. cerevisiae deletion strains, locus YLL001W, strain dnm1, hits give low values 0.999 | S. cerevisiae deletion strains, locus YLL026W, hits give low values 0.991 | S. cerevisiae deletion strains, locus YLL041C, strain sdh2, hits give low values 0.995 | S. cerevisiae deletion strains, locus YLR027C, strain aat2, hits give low values 1 | S. cerevisiae deletion strains, locus YLR039C, strain RIC1, hits give low values 1 | S. cerevisiae deletion strains, locus YLR058C, strain SHM2, hits give low values 0.999 | S. cerevisiae deletion strains, locus YLR102C, strain apc9, hits give low values 0.993 | S. cerevisiae deletion strains, locus YLR113W, strain HOG1, hits give low values 1.02 | S. cerevisiae deletion strains, locus YLR221C, strain rsa3, hits give low values 0.992 | S. cerevisiae deletion strains, locus YLR258W, strain gsy2, hits give low values 1 | S. cerevisiae deletion strains, locus YLR262C, strain YPT6 (second series), hits give low values 1 | S. cerevisiae deletion strains, locus YLR262C, strain YPT6, hits give low values 0.991 | S. cerevisiae deletion strains, locus YLR268W, strain sec22, hits give low values 0.97 | S. cerevisiae deletion strains, locus YLR320W, strain mms22, hits give low values 0.978 | S. cerevisiae deletion strains, locus YLR330W, strain CHS5, hits give low values 0.992 | S. cerevisiae deletion strains, locus YLR342W, strain FKS1 (second series), hits give low values 1.04 | S. cerevisiae deletion strains, locus YLR342W, strain FKS1, hits give low values 0.999 | S. cerevisiae deletion strains, locus YLR357W, strain rsc2, hits give low values 1.01 | S. cerevisiae deletion strains, locus YLR370C, strain arc18, hits give low values 1 | S. cerevisiae deletion strains, locus YLR371W, strain rom2, hits give low values 0.99 | S. cerevisiae deletion strains, locus YLR384C, strain iki3, hits give low values 0.987 | S. cerevisiae deletion strains, locus YLR418C, strain cdc73, hits give low values 1.02 | S. cerevisiae deletion strains, locus YML016C, strain PPZ1, hits give low values 1 | S. cerevisiae deletion strains, locus YML032C, strain rad52, hits give low values 0.998 | S. cerevisiae deletion strains, locus YML120C, strain ndi1, hits give low values 0.994 | S. cerevisiae deletion strains, locus YML124C, strain tub3, hits give low values 1 | S. cerevisiae deletion strains, locus YMR058W, strain fet3, hits give low values 0.995 | S. cerevisiae deletion strains, locus YMR078C, strain ctf18, hits give low values 0.984 | S. cerevisiae deletion strains, locus YMR125W, strain sto1, hits give low values 1.02 | S. cerevisiae deletion strains, locus YMR129W, hits give low values 1 | S. cerevisiae deletion strains, locus YMR205C, strain PFK2, hits give low values 1.01 | S. cerevisiae deletion strains, locus YMR223W, strain ubp8, hits give low values 1.02 | S. cerevisiae deletion strains, locus YMR231W, strain pep5, hits give low values 0.991 | S. cerevisiae deletion strains, locus YMR263W, strain SAP30, hits give low values 0.987 | S. cerevisiae deletion strains, locus YMR307W, strain GAS1, hits give low values 1.08 | S. cerevisiae deletion strains, locus YNL067W, strain RPL9B, hits give low values 0.987 | S. cerevisiae deletion strains, locus YNL071W, strain lat1, hits give low values 1 | S. cerevisiae deletion strains, locus YNL128W, strain TEP1, hits give low values 0.988 | S. cerevisiae deletion strains, locus YNL153C, strain GIM3, hits give low values 0.999 | S. cerevisiae deletion strains, locus YNL183C, strain NPR1, hits give low values 0.963 | S. cerevisiae deletion strains, locus YNL209W, strain ssb2, hits give low values 1 | S. cerevisiae deletion strains, locus YNL233W, strain BNI4, hits give low values 1.01 | S. cerevisiae deletion strains, locus YNL248C, strain rpa49, hits give low values 0.996 | S. cerevisiae deletion strains, locus YNL250W, strain rad50, hits give low values 0.99 | S. cerevisiae deletion strains, locus YNL271C, strain bni1, hits give low values 0.989 | S. cerevisiae deletion strains, locus YNL298W, strain CLA4, hits give low values 0.995 | S. cerevisiae deletion strains, locus YNL307C, strain MCK1, hits give low values 0.997 | S. cerevisiae deletion strains, locus YNL322C, strain KRE1 (second series), hits give low values 0.989 | S. cerevisiae deletion strains, locus YNL322C, strain KRE1, hits give low values 0.994 | S. cerevisiae deletion strains, locus YNR049C, strain mso1, hits give low values 0.996 | S. cerevisiae deletion strains, locus YNR052C, strain pop2, hits give low values 0.978 | S. cerevisiae deletion strains, locus YOL006C, strain TOP1, hits give low values 0.981 | S. cerevisiae deletion strains, locus YOL012C, strain htz1 0.964 | S. cerevisiae deletion strains, locus YOL147C, strain pex11, hits give low values 0.995 | S. cerevisiae deletion strains, locus YOR001W, strain rrp6, hits give low values 1.01 | S. cerevisiae deletion strains, locus YOR061W, strain CKA2, hits give low values 1 | S. cerevisiae deletion strains, locus YOR069W, strain VPS5, hits give low values 0.998 | S. cerevisiae deletion strains, locus YOR070C, strain gyp1, hits give low values 0.998 | S. cerevisiae deletion strains, locus YOR080W, strain dia2, hits give low values 0.995 | S. cerevisiae deletion strains, locus YOR083W, strain WHI5, hits give low values 0.983 | S. cerevisiae deletion strains, locus YOR106W, strain vam3, hits give low values 0.979 | S. cerevisiae deletion strains, locus YOR136W, strain idh2, hits give low values 0.999 | S. cerevisiae deletion strains, locus YOR144C, strain elg1, hits give low values 0.984 | S. cerevisiae deletion strains, locus YOR184W, strain ser1, hits give low values 0.995 | S. cerevisiae deletion strains, locus YOR231W, strain MKK1, hits give low values 1.03 | S. cerevisiae deletion strains, locus YOR265W, strain rbl2, hits give low values 0.994 | S. cerevisiae deletion strains, locus YOR270C, strain vph1, hits give low values 1.02 | S. cerevisiae deletion strains, locus YOR290C, strain snf2, hits give low values 1.01 | S. cerevisiae deletion strains, locus YOR316C, strain cot1, hits give low values 0.986 | S. cerevisiae deletion strains, locus YPL051W, strain arl3, hits give low values 0.997 | S. cerevisiae deletion strains, locus YPL055C, strain LGE1, hits give low values 0.984 | S. cerevisiae deletion strains, locus YPL078C, strain atp4, hits give low values 1 | S. cerevisiae deletion strains, locus YPL106C, strain sse1, hits give low values 0.993 | S. cerevisiae deletion strains, locus YPL240C, strain hsp82, hits give low values 0.98 | S. cerevisiae deletion strains, locus YPL241C, strain CIN2, hits give low values 1 | S. cerevisiae deletion strains, locus YPL256C, strain CLN2, hits give low values 1.01 | S. cerevisiae deletion strains, locus YPR119W, strain clb2, hits give low values 0.999 | S. cerevisiae deletion strains, locus YPR141C, strain kar3, hits give low values 0.986 | S. cerevisiae deletion strains, locus YPR163C, strain tif3, hits give low values 1 | S. cerevisiae deletion strains, locus YPR167C, strain met16, hits give low values 0.985 | S. cerevisiae deletion strains, strain wtn01, hits give low values 0.989 | S. cerevisiae strains, strain wild type, hits give low values 1

Source: PubChem BioAssay AID1159580 (chemical genetic matrix, 2015)
